Experimental data as given in PubChem BioAssay.
Active and inactive are the calls of the source.

Legend:
[1] = system: PRMT1 (protein arginine N-methyltransferase 1); assay: PRMT1 binders on small-molecule microarrays, primary screen, biochemical, small-molecule microarray, 635 nm fluorescence (AID 1088); conditions: small-molecule microarray binding, higher = more signal;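 note: binding of Prmt1 protein to compounds spotted on small-molecule microarray slides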
[2] = yeast growth modulation, basal conditions, primary screen, YJM789 clinical isolate, OD600, 24 h (AID 1089);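 note: growth of clinical yeast isolate S. cerevisiae YJM 789 seeded 1000 cells per well; test concentration not given here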; conditions: S. cerevisiae YJM789 growth, higher = more signal, called active from +8 up or from −8 down
[3] = fission yeast growth modulation, primary screen, strain 972, OD600, 24 h, no modulator (AID 1090);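 note: basal condition with compound alone and no growth modifier present; test concentration not given here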; conditions: S. pombe 972 growth, higher = more signal, called active from +8 up or from −8 down
[4] = S. cerevisiae growth modulation with rapamycin, primary screen, strain BY4716, OD600, 96 h (AID 1091); conditions: higher = more signal, called active from +8 up or from −8 down; note: test concentration not given here
[5] = target: Torsin-1A-interacting protein 2 (Homo sapiens) (UniProt Q8NFQ8); assay: LULL1 binders on small-molecule microarray, primary screen, cell lysate, human LULL1 lysate, 635/667 nm fluorescence (AID 1092); conditions: hLULL1 lysate binding, 635 nm fluorescence, higher = more signal;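 note: probe is lysate of COS7 cells overexpressing human LULL1; score merges per-feature 667 nm fluorescence with signal-to-noise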
[6] = E. coli growth modulation, two-sided OD650, primary screen, E. coli filamentation project, strain DRC41, 24 h (AID 1093); conditions: OD650, 24 h, higher = more signal, called active from +8 up or from −8 down;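 note: MC1000 strain lacking acrAB efflux and sulA so SOS filamentation is blocked; test concentration not given here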
[7] = small-molecule microarray binders of probe aLefty2, primary screen, biochemical, biotinylated probe, 635/667 nm fluorescence (AID 1094); conditions: higher = more signal;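 note: score merges spot fluorescence near 667 nm with spot signal-to-noise ratio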
[8] = system: Noggin (protein binding on small-molecule microarray); assay: Noggin binders on small-molecule microarray, primary screen, biochemical, 635/667 nm fluorescence (AID 1095); conditions: 635 nm fluorescence, higher = more signal;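 note: score merges 667 nm feature fluorescence with signal to noise over triplicate slides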
[9] = target: Neurogenic locus notch homolog protein 3 (Homo sapiens) (UniProt Q9UM47); assay: NOTCH3 binders on small-molecule microarray, primary screen, biochemical, 635/667 nm fluorescence (AID 1096); conditions: NOTCH3 binding, 635 nm fluorescence, higher = more signal
[10] = small-molecule microarray binders of probe aEGFR, primary screen, biochemical, biotinylated probe, 635/667 nm fluorescence (AID 1097); conditions: higher = more signal;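 note: probe is a biotinylated anti-EGFR antibody binding compounds printed on slides; score combines fluorescence near 667 nm and signal to noise of each spot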

Sequence of Torsin-1A-interacting protein 2 (Homo sapiens) (Q8NFQ8 whole entry, looked up): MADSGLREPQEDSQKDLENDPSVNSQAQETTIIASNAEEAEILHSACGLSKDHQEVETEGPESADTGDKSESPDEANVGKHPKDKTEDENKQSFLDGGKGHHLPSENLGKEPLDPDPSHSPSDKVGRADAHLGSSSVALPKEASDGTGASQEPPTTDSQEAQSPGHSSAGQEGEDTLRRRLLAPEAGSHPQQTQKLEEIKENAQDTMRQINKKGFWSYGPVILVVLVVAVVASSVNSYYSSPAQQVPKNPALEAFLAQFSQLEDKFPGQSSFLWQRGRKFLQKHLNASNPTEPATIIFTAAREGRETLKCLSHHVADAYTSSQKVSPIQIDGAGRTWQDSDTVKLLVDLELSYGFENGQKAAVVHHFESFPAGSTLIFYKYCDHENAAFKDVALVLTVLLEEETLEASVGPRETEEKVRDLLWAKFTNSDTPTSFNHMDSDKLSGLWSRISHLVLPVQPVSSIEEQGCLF
Sequence of Neurogenic locus notch homolog protein 3 (Homo sapiens) (Q9UM47 whole entry, looked up): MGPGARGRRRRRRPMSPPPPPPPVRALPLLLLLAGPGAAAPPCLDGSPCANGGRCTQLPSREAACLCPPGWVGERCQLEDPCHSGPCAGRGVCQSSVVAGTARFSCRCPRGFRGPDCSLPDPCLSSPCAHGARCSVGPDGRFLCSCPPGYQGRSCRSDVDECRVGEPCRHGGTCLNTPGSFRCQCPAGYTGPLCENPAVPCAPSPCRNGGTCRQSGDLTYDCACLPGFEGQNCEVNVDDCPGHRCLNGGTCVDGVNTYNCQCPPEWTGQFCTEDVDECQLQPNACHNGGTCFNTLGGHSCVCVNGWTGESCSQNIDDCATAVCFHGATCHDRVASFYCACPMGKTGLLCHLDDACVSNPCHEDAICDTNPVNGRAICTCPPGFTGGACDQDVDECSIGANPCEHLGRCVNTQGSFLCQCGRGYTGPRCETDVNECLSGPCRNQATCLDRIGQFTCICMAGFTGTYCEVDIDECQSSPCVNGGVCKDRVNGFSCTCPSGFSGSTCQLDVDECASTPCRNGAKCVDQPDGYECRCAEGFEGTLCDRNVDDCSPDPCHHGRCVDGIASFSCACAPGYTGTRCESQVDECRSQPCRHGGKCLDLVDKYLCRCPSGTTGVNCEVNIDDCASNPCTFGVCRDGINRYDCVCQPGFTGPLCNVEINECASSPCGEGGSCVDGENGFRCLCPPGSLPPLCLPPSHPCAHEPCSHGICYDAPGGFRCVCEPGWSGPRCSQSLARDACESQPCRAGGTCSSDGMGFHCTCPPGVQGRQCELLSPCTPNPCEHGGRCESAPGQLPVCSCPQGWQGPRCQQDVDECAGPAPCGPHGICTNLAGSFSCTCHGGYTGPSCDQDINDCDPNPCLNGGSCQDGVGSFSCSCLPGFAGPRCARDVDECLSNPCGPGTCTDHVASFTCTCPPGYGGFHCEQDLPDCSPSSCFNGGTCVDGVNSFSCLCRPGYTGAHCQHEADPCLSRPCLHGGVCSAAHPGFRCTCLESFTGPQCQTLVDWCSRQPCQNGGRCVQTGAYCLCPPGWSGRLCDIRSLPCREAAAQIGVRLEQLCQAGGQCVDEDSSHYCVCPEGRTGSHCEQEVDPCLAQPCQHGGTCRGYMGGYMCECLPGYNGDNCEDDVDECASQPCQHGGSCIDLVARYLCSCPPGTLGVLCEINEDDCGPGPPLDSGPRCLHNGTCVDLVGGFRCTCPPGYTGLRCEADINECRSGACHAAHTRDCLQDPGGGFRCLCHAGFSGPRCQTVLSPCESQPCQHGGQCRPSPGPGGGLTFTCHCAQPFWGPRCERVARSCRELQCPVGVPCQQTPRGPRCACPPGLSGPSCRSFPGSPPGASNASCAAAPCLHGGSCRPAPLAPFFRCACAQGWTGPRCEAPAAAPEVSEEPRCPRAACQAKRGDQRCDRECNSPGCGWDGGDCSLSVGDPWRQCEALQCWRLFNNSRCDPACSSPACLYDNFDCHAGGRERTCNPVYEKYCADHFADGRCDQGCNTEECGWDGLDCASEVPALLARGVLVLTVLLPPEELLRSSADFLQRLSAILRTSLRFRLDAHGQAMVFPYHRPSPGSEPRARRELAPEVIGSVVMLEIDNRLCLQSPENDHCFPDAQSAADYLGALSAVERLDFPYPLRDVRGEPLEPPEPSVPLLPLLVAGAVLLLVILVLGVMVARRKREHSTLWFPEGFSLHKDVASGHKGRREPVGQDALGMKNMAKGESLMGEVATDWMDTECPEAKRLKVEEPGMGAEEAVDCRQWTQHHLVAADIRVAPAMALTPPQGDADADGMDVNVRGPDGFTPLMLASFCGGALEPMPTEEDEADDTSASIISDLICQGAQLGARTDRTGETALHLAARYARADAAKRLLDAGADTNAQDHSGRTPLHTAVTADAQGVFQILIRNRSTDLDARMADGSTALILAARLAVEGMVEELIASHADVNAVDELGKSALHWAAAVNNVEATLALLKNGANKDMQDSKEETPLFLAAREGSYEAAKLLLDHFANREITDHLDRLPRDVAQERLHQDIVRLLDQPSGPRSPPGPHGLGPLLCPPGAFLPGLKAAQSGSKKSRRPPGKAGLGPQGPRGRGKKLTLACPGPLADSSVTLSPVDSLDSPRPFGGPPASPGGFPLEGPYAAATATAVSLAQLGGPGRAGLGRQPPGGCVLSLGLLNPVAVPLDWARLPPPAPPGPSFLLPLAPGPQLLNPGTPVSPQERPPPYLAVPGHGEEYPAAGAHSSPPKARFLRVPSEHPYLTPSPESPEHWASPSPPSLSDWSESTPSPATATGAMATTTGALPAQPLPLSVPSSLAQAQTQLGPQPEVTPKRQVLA

| SMILES | composite z-score [1] | z-score [2] | z-score [3] | z-score [4] | composite z-score [5] | z-score [6] | composite z-score [7] | composite z-score [8] | composite z-score [9] | composite z-score [10] |
| --- | --- | --- | --- | --- | --- | --- | --- | --- | --- | --- |
| CC1(C)[C@@H]2CC(C(O)C3C=CC4C(=O)N(c5ccccc5)C(=O)C4N3Nc3ccc([N+](=O)[O-])cc3)=C[C@H]1C2 (stereo not given in full) | 1.55 | -0.0209 (inactive) | 0.287 (inactive) | 2.09 (inactive) | 3.71 | -0.692 (inactive) | 0.109 | 0.375 | 1.03 | 0.184 |
| CC(C)NC(=O)[C@@]1(c2ccc([N+](=O)[O-])cc2)CC(=O)N(C2CCCCC2)[C@@H]1c1ccc(CO)cc1I | 1.03 | 0.719 (inactive) | 0.475 (inactive) | 2.6 (inactive) | 2.33 | 1.21 (inactive) | 0.134 | -0.941 | -0.0996 | -0.0185 |
| C=CCC(OC(C)=O)[C@@H]1[C@@H](N(Cc2ccc(-c3ccccc3)cc2)C(=O)c2ccc(-c3ccccc3)cc2)c2cc(OCCCO)ccc2N1C(=O)Cc1ccc2ccccc2c1 (stereo not given in full) | 0.758 | -0.609 (inactive) | -0.214 (inactive) | 0.218 (inactive) | 0.765 | -0.763 (inactive) | -0.119 | 0.233 | 0.3 | -0.17 |
| COCCOC(=O)N1C(=O)[C@@]2(c3ccccc31)[C@H](c1ccccc1OCCO)N1[C@H](c3ccccc3)[C@H](c3ccccc3)OC(=O)[C@H]1[C@@H]2C(=O)N1CCN(c2ncccn2)CC1 | 1.54 | 1.68 (inactive) | 1.58 (inactive) | 8.88 (active) | 2.59 | 0.22 (inactive) | -0.0529 | 0.994 | 1.11 | -0.12 |
| Cc1ccc(N2C(=O)c3ccccc3[C@@H](C(=O)NC3CC3)[C@@H]2c2ccc(CO)cc2)nc1 | -1.57 | -1.31 (inactive) | -0.916 (inactive) | -0.486 (inactive) | 2.35 | 0.387 (inactive) | 0.297 | -0.912 | -1.44 | -0.281 |
| COc1cc2c(cc1OC)CN(C(=O)[C@H]1[C@@H]3C(=O)O[C@@H](c4ccccc4)[C@@H](c4ccccc4)N3[C@@H](c3ccc(O)cc3)[C@]13C(=O)Nc1ccccc13)CC2 | 1.27 | 1.16 (inactive) | 0.536 (inactive) | 1.74 (inactive) | 2.32 | -0.204 (inactive) | -0.139 | 0.0366 | 0.518 | -0.191 |
| C=C(C)[C@@H]1CC=C(C(O)C2C=CC3C(=O)N(C)C(=O)C3N2Nc2ccccc2)CC1 (stereo not given in full) | 1.12 | 0.821 (inactive) | -0.329 (inactive) | 1.92 (inactive) | 1.16 | -1.03 (inactive) | 0.118 | 0.728 | 1.08 | 0.0044 |
| C=C(/C(=C/C[C@H](OC(C)=O)c1ccc(CO)o1)c1cc(C(=O)OC)ccc1OC)C(C)C | 0.57 | 1.02 (inactive) | -0.967 (inactive) | 0.0168 (inactive) | 0.381 | 0.865 (inactive) | -0.0485 | 0.58 | 0.368 | -0.0206 |
| O=C(c1ccccc1)N1C(=O)[C@]2(COC(c3ccc(OCCCO)cc3)=N2)Cc2ccccc21 | 1.53 | -1.84 (inactive) | 0.901 (inactive) | 4.51 (inactive) | 3.17 | -0.178 (inactive) | 0.133 | 0.722 | 1.15 | -0.0989 |
| C=CCOC(=O)[C@H]1[C@@H]2C(=O)O[C@@H](c3ccccc3)[C@@H](c3ccccc3)N2[C@@H](c2ccc(OCCOC(=O)[C@@H]3C[C@@H]4C(=O)N[C@@H](CC(C)C)C(=O)N4[C@@H]3c3ccc(O)cc3)cc2)[C@]12C(=O)Nc1ccccc12 | 1.53 | 0.963 (inactive) | 1.32 (inactive) | 4.11 (inactive) | 3.2 | 0.703 (inactive) | 0.115 | 1.49 | 1.1 | 0.0195 |
| [N-]=[N+]=Nc1ccccc1[C@@H]1OC(c2ccc(OCCCO)cc2)=N[C@]1(CCS(=O)(=O)c1ccccc1)C(N)=O | 1.55 | 0.193 (inactive) | -1.36 (inactive) | 0.199 (inactive) | 3.64 | 0.743 (inactive) | 0.588 | 0.561 | 0.91 | 0.122 |
| COc1ccc([Si](C)(C)[C@@H]2[C@@H](CC(=O)N3CCC[C@H]3CO)O[C@]3(C(=O)N(c4ccccc4)c4ccccc43)[C@H]2C)cc1 | 1.54 | -1.57 (inactive) | -0.589 (inactive) | -1.79 (inactive) | 2.37 | 2.79 (inactive) | -0.256 | 0.999 | 1.03 | 0.0436 |
| CC(C)(C)OC(=O)CC[C@]1(C(=O)N2CCOCC2)N=C(c2ccc(OCCCO)cc2)O[C@H]1c1ccccc1N=[N+]=[N-] | 1.28 | -0.54 (inactive) | -0.496 (inactive) | -0.531 (inactive) | 3.25 | 1.57 (inactive) | 0.124 | 0.356 | 0.671 | 0.0552 |
| CCCCCCc1nc(-c2cc(C)c(OC)c(C)c2)cc2c1[Si](C(C)C)(C(C)C)OC2 | 1 | -0.389 (inactive) | -0.114 (inactive) | -0.264 (inactive) | -0.0784 | 0.344 (inactive) | -0.0575 | 0.187 | -0.129 | -0.0828 |
| [N-]=[N+]=NCc1ccccc1[C@@H]1OC(c2ccc(OCCCO)cc2)=N[C@]1(Cc1ccccc1)C(=O)NCC(O)CO (stereo not given in full) | 1.25 | -0.427 (inactive) | 0.0493 (inactive) | -0.659 (inactive) | 3.44 | 0.123 (inactive) | 0.414 | 0.238 | -0.27 | 0.411 |
| CO[C@H]1O[C@H](CO)[C@@H](OC(=O)Nc2ccc(Oc3ccccc3)cc2)[C@H](OC(=O)Nc2ccc3c(c2)OCO3)[C@H]1OC(=O)Nc1ccc2c(c1)OCO2 | 1.53 | 1.57 (inactive) | 1.02 (inactive) | 2.07 (inactive) | 2.42 | 2 (inactive) | 0.25 | 0.39 | 1.02 | 0.166 |
| O=C1N(Cc2ccccc2)c2ccccc2[C@@H]2OC(c3ccc(OCCCO)cc3)=N[C@]12CCS(=O)(=O)c1ccccc1 | 1.5 | 0.805 (inactive) | 1.11 (inactive) | 7.05 (inactive) | 2.98 | 0.0515 (inactive) | 0.169 | 1.11 | 0.783 | 0.0248 |
| C=C(COC)C(=O)CC[C@@H](OC(C)=O)c1ccc(CO)o1 | 1.43 | -1.22 (inactive) | -0.198 (inactive) | -0.22 (inactive) | -0.0809 | 0.433 (inactive) | -0.117 | 1.11 | 0.612 | -0.0463 |
| CN1C(=O)C2C=CC(C(O)c3ccccc3)N(N(c3ccccc3)c3ccccc3)C2C1=O (stereo not given) | -0.124 | 0.0175 (inactive) | 0.808 (inactive) | 0.495 (inactive) | 0.317 | -0.642 (inactive) | 0.603 | 0.141 | 0.422 | -0.0668 |
